YB-1 expr inh = YB-1 expression inhibition. U2OS, qRT-PCR YB-1 vs CDIP delta delta Cp, 16 h; hits give high values; zero = DMSO, each unit about twofold. delta delta Cp (YB-1 minus CDIP) (no concentration beside the values). 30,000 tested, 0.37% active;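 active = delta delta Cp rounded down to an integer at or above 3, about 3 SD of DMSO wells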;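 note: higher means less YB-1 transcript or more CDIP transcript relative to DMSO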
U2OS ROS induce = inducers of reactive oxygen species in cancer cells. U2OS ROS induction, H2DCF-DA fluorescence. ROS induction (% of piperlongumine), % at 10 µM. 46,000 tested, 2% active. AID 624156; in the data active = ROS induction above about 79%, passing the limit was not always enough; inconclusive = no clear call, values can overlap the other calls
NOMO-1 viab = STK33 inhibitor candidate reducing NOMO-1 cell viability; NOMO-1 AML viability, CellTiter-Glo luminescence, 72 h; 37,000 tested, 7.5% active; AID 2330; inhibition, % (test concentration not listed); in the data active = inhibition above about 80%; inconclusive = no clear call, values can overlap the other calls
PD-1 reversal = reversal of PD-1 mediated T-cell inhibition; primary human CD4 T cells, PD-L1 beads, CellTiter-Glo 96 h; activation, % (test concentration not listed); 29,000 tested, under 10 active; AID 2316; call rule not given here
Hits are given with their value; i = inactive; ? = inconclusive; nt = no result shown. Many of the other results were omitted from the sample, so hits are more common in it than they were.

SMILES	YB-1 expr inh	U2OS ROS induce	NOMO-1 viab	PD-1 reversal
C[C@@H]1CCCCO[C@@H](CN(C)C(=O)C2CCCCC2)[C@@H](C)CN([C@H](C)CO)C(=O)c2cc(NS(=O)(=O)c3ccccc3)ccc2O1	i	110	101	nt
Cc1noc(C)c1S(=O)(=O)Nc1cccc2c1O[C@H](CN(C)Cc1ccc(-c3ccccc3)cc1)[C@H](C)CN([C@@H](C)CO)C2=O	i	122	i	i
[N-]=[N+]=NCc1ccccc1C[C@@]1(C(=O)NCc2ccccc2)N=C(c2ccc(OCCCO)cc2)O[C@@H]1c1ccccc1	i	118	nt	nt
CC(C)c1ccc(NCC(O)COc2ccc(Cl)c(Cl)c2)cc1 (configuration not stated)	i	i	117	i
Nc1ncnc2c1cnn2-c1ccccc1	3.88	i	i	i
CC(=O)N1CCN(c2ccc([N+](=O)[O-])c(NCc3cccnc3)c2)CC1	nt	i	i	i
Cc1noc(C)c1S(=O)(=O)Nc1ccc2c(c1)C(=O)N([C@H](C)CO)C[C@H](C)[C@@H](CN(C)S(=O)(=O)c1ccc(F)cc1)OCCCC[C@@H](C)O2	i	126.3	i	i
CCOC(=O)c1ccc(NC(=O)CSc2nccc(=O)[nH]2)cc1	nt	i	i	i
CC(C)(C)C1CCC2(CC1)C(C#N)C2(C#N)C(=O)c1ccccc1 (configuration not stated)	i	159.4	125.4	i
C[C@@H]1CN([C@H](C)CO)C(=O)c2cccc(NC(=O)Nc3cccc4ccccc34)c2O[C@H]1CN(C)S(=O)(=O)c1ccc(F)cc1	i	111	i	i
FC(F)(F)c1ccc(CSc2c[nH]c3ccccc23)cc1	nt	i	nt	nt
C[C@@H]1CCCCO[C@@H](CN(C)C(=O)c2ccccc2)[C@@H](C)CN([C@H](C)CO)C(=O)c2cc(NS(=O)(=O)c3cccs3)ccc2O1	i	i	i	i
C[C@@H]1CN([C@H](C)CO)C(=O)c2cc(NC(=O)Nc3ccc(F)cc3)ccc2O[C@H]1CN(C)Cc1ccc(Cl)c(Cl)c1	i	i	i	i
CC(=O)NC(C)c1nc2ccccc2n1Cc1ccccc1 (configuration not stated)	nt	i	nt	nt
COc1ccc(-c2oc3ncn(CCO)c(=N)c3c2-c2ccc(OC)cc2)cc1	nt	i	nt	nt
Cc1ccc(OCCCCSc2nc(C)cc(=O)[nH]2)c(C)c1	nt	i	i	i
Nc1cc(C(F)(F)F)ccc1Oc1ccc(C2CCCCC2)cc1	i	i	113.4	i
Cc1cc(C)c(OCC(=O)Nc2ccccc2-c2nc3ccccc3s2)c(Br)c1	nt	nt	i	nt
O=C(CCCCCCC(=O)N/N=C\c1ccc(O)c2ccccc12)NO	i	i	nt	nt
NC(N)=NS(=O)(=O)c1ccc(NC(=O)c2ccco2)cc1	nt	i	nt	nt
O=S(=O)(NCC1CCN(Cc2ccc(OCCO)cc2)CC1)c1cc(C(F)(F)F)ccc1Cl	i	i	nt	nt
CC1OC(Oc2cc(O)c(C3OC(C)C(O)C(O)C3O)c3oc(-c4ccc(O)cc4)cc(=O)c23)C(O)C(O)C1O (configuration not stated)	i	i	nt	nt
CC(=O)OC[C@H]1O[C@@H](Oc2cc(OC(C)=O)c3c(=O)cc(-c4ccc(OC(C)=O)cc4)oc3c2)[C@H](OC(C)=O)[C@@H](OC(C)=O)[C@@H]1OC(C)=O	i	246.1	i	nt
Cc1nnc2sc(-c3ccccc3NC(=S)NC(=O)CC34CC5CC(CC(C5)C3)C4)nn12	nt	nt	i	nt
C[C@H](CO)N1C[C@H](C)[C@H](CN(C)C(=O)Nc2ccccc2)Oc2ccc(NC(=O)Nc3ccc(C(F)(F)F)cc3)cc2C1=O	i	i	103.2	i
SMILES	YB-1 expr inh	U2OS ROS induce	NOMO-1 viab	PD-1 reversal
Cc1ccc(-c2csc3nc4c5ccccc5c(NCCCN5CCOCC5)nn4c(=O)c23)cc1	nt	i	113.7	i
C[C@H]1CN([C@@H](C)CO)C(=O)c2cc(NC(=O)Nc3ccc(F)cc3)ccc2O[C@H]1CN(C)Cc1ccc(Cl)c(Cl)c1	i	i	99	i
COc1cc2cc(C)nc(Cc3cccc4ccccc34)c2cc1OC	i	i	85.8	i
Cc1cccc2c1N(C)C(=O)C2(O)CC(=O)c1ccco1 (configuration not stated)	nt	i	84.4	i
C[C@@H]1CN([C@@H](C)CO)C(=O)c2cccc(NC(=O)CCCCCC(=O)Nc3ccccc3N)c2O[C@H]1CN(C)Cc1ccccc1	i	i	122	i
CCC1=Nc2cc(C(=O)NCCN3CCCCCC3)ccc2Sc2ccc(C)cc21	nt	i	nt	nt

Assay outcomes from PubChem BioAssay.
